According to the supplement of paper PMC12350171:
Structures can show the parent of a compound that is named as a salt.

Experiments:
Details in all cases: 20 µM
[1] = test system: Salmonella enterica typhimurium; test: growth AUC normalised to DMSO control (fraction of control); higher = less growth inhibition, active = hit call of the paper
How it was run: (§1)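 For the AUC endpoint, growth curves were integrated by the trapezoidal rule up to the exponential-to-stationary transition and normalised to DMSO controls on the same plate. The curves came from OD578 readings taken hourly for 24 h, in three biological replicates. Pathogens had been passaged anaerobically twice and inoculated at an OD578 of 0.01 into pre-reduced mGAM plates carrying 20 μM compound and 1% DMSO, sealed with breathable membranes. Medium for Haemophilus parainfluenzae also contained hemin and NAD.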

Shigella flexneri = test: as above
How it was run: as §1

Vibrio cholerae = test: as above
How it was run: as §1

[2] = test system: Yersinia pseudotuberculosis; test: as above
How it was run: as §1

P. vulgatus RND KO = test: growth AUC normalised to DMSO control (median) (fraction of control); higher = less growth inhibition, active = hit call of the paper
How it was run: (§2)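 Anaerobic growth was tracked hourly at OD578 for 24 h in 96-well plates of mGAM seeded at OD578 0.01 with each approved-drug library compound at 20 μM and 1% DMSO. Strains had first been passaged twice overnight without oxygen. Three biological replicates were run. The reported median is the area under the curve, calculated by the trapezoidal rule on curves truncated at entry into stationary phase and normalised to vehicle wells on the same plate.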

P. vulgatus WT = test: as above
How it was run: as §2

[3] = test system: S. enterica typhimurium WT; test: as above
How it was run: as §2

[4] = test system: S. enterica typhimurium tolC KO; test: as above
How it was run: as §2

Measured: growth AUC normalised to DMSO control
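Wherever growth AUC normalised to DMSO control (median) is given: active when median AUC fell below 0.1.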

Nc1ccc(O)c(C(=O)O)c1 [Mesalamine]
inactive: [1] 1.01 | Shigella flexneri 1.02 | Vibrio cholerae 1.02 | [2] 1.03 | P. vulgatus RND KO 1 | P. vulgatus WT 1.03 | [3] 0.998 | [4] 1.01

CN(C)CCC(c1ccc(Cl)cc1)c1ccccn1 (stereo unspecified) [Chlorpheniramine maleate]
inactive: [1] 0.987 | Shigella flexneri 0.94 | Vibrio cholerae 0.972 | [2] 0.956 | P. vulgatus RND KO 0.994 | P. vulgatus WT 0.987 | [3] 0.994 | [4] 0.996

O=c1cc(-c2ccc(O)c(O)c2)oc2cc(O)cc(O)c12 [Luteolin]
inactive: Shigella flexneri 1 | Vibrio cholerae 0.976 | [2] 0.978 | P. vulgatus RND KO 0.987 | P. vulgatus WT 1.02 | [3] 0.993 | [4] 0.878

CCOc1ccc2ccccc2c1C(=O)N[C@@H]1C(=O)N2[C@@H]1SC(C)(C)[C@@H]2C(=O)O [Nafcillin sodium salt monohydrate]
inactive: [1] 0.981 | Shigella flexneri 0.973 | Vibrio cholerae 0.96 | [2] 0.967 | [3] 1

CCC(=O)OCC(=O)[C@@]1(OC(=O)CC)[C@@H](C)C[C@H]2[C@@H]3CCC4=CC(=O)C=C[C@]4(C)[C@@]3(Cl)[C@@H](O)C[C@@]21C [Beclomethasone dipropionate]
inactive: [1] 0.99 | Shigella flexneri 0.956 | Vibrio cholerae 0.965 | [2] 1.01 | P. vulgatus WT 0.972 | [3] 1.01 | [4] 0.975

CCn1cc(C(=O)O)c(=O)c2cnc(N3CCNCC3)nc21 [Pipemidic acid]
inactive: P. vulgatus RND KO 1.02 | P. vulgatus WT 0.996 | [3] 0.107
active: Shigella flexneri 0.113 | Vibrio cholerae 0.0338 | [2] 0.0731 | [4] 0.04

O=C(O)[C@H]1/C(=C/CO)O[C@@H]2CC(=O)N21 [Clavulanate potassium salt]
inactive: [1] 1.01 | Shigella flexneri 1.03 | Vibrio cholerae 1.08 | [2] 1.03 | P. vulgatus WT 1.12 | [3] 0.995 | [4] 0.999

CC(C)(C)NC[C@H](O)c1ccc(O)c(CO)c1 [Levalbuterol hydrochloride]
inactive: [1] 0.95 | Shigella flexneri 1.01 | Vibrio cholerae 1.01 | [2] 0.992 | P. vulgatus RND KO 0.962 | P. vulgatus WT 0.992 | [3] 1.01 | [4] 0.997

Cc1cc(N)c2ccccc2[n+]1CCCCCCCCCC[n+]1c(C)cc(N)c2ccccc21 [Dequalinium dichloride]
active: [2] 0.932 | P. vulgatus RND KO 0.0354 | P. vulgatus WT 0.0484
inactive: [1] 0.989 | Shigella flexneri 0.939 | Vibrio cholerae 0.96 | [4] 0.503

CSc1ccc2c(c1)N(CCC1CCCCN1C)c1ccccc1S2 (stereo unspecified) [Thioridazine hydrochloride]
inactive: [1] 0.978 | Shigella flexneri 1 | Vibrio cholerae 0.957 | [2] 0.975 | P. vulgatus RND KO 0.88 | P. vulgatus WT 0.796 | [3] 0.99 | [4] 0.957

CN/C(=N\CCSCc1nc[nH]c1C)NC#N [Cimetidine]
inactive: Shigella flexneri 0.992 | Vibrio cholerae 1 | [2] 1 | P. vulgatus RND KO 0.995 | P. vulgatus WT 1.02 | [3] 1 | [4] 0.996

COc1ccc2c(c1)c(CC(=O)O)c(C)n2C(=O)c1ccc(Cl)cc1 [Indomethacin]
inactive: Shigella flexneri 0.966 | [2] 1 | P. vulgatus RND KO 0.967 | P. vulgatus WT 1.01 | [3] 1.01 | [4] 0.974
active: Vibrio cholerae 0.448

N[C@@H](Cc1ccc(O)c(O)c1)C(=O)O [Levodopa]
inactive: Shigella flexneri 1 | Vibrio cholerae 0.991 | [2] 0.99 | P. vulgatus RND KO 1.01 | P. vulgatus WT 0.996 | [3] 0.973 | [4] 0.996

CN(Cc1cnc2nc(N)nc(N)c2n1)c1ccc(C(=O)N[C@@H](CCC(=O)O)C(=O)O)cc1 [Amethopterin]
inactive: [1] 0.983 | Shigella flexneri 0.948 | Vibrio cholerae 0.912 | [2] 0.982 | P. vulgatus WT 0.916 | [3] 0.997 | [4] 0.7

Cc1onc(-c2ccccc2Cl)c1C(=O)N[C@@H]1C(=O)N2[C@@H]1SC(C)(C)[C@@H]2C(=O)O [Cloxacillin sodium salt]
active: [4] 0.0356
inactive: [1] 1.01 | Shigella flexneri 1 | Vibrio cholerae 0.99 | [2] 1.01 | [3] 0.994

N=C(N)c1ccc(OCCCCCOc2ccc(C(=N)N)cc2)cc1 [Pentamidine isethionate]
inactive: Shigella flexneri 0.984 | Vibrio cholerae 1.02 | [2] 1.02 | P. vulgatus RND KO 0.591 | P. vulgatus WT 0.749 | [3] 0.999 | [4] 0.985

NNc1nncc2ccccc12 [Hydralazine hydrochloride]
inactive: Shigella flexneri 1.04 | Vibrio cholerae 1.06 | [2] 1.03 | P. vulgatus RND KO 1.01 | P. vulgatus WT 1.04 | [3] 0.996 | [4] 0.992

c1ccc([C@H]2CN3CCSC3=N2)cc1 [Levamisole hydrochloride]
inactive: [1] 0.99 | Shigella flexneri 0.967 | Vibrio cholerae 0.981 | [2] 1 | P. vulgatus RND KO 1.03 | P. vulgatus WT 1.01 | [3] 1 | [4] 1

CCOC(=O)OC(C)OC(=O)[C@@H]1N2C(=O)[C@@H](NC(=O)[C@H](N)c3ccccc3)[C@H]2SC1(C)C (stereo partly specified) [Bacampicillin hydrochloride]
active: [1] 0.00881 | Shigella flexneri 0.0323 | [2] 0.277 | [4] 0.0179
inactive: Vibrio cholerae 1 | [3] 0.154

CC(N/C(=N\C#N)Nc1ccncc1)C(C)(C)C (stereo unspecified) [Pinacidil monohydrate]
inactive: [1] 0.991 | Shigella flexneri 1 | Vibrio cholerae 0.998 | [2] 0.982 | P. vulgatus RND KO 1.07 | P. vulgatus WT 1.06 | [3] 1.01 | [4] 0.976

CC(=O)Oc1ccc(C(c2ccc(OC(C)=O)cc2)c2ccccn2)cc1 [Bisacodyl]
inactive: Shigella flexneri 1.01 | Vibrio cholerae 0.991 | [2] 1.01 | P. vulgatus RND KO 1.02 | P. vulgatus WT 1.04 | [3] 1.01 | [4] 1.01

CN(N=O)C(=O)N[C@H]1C(O)O[C@H](CO)[C@@H](O)[C@@H]1O (mixture of isomers) [Streptozotocin]
active: [1] 0.659 | Shigella flexneri 0.0254 | Vibrio cholerae 0.141 | [2] 0.0388 | P. vulgatus RND KO 0.0955 | P. vulgatus WT 0.0778
inactive: [3] 0.725 | [4] 0.694

CC(C)(C)C(O)/C=C/c1ccc2c(c1)OCO2 (stereo unspecified) [Stiripentol]
inactive: P. vulgatus RND KO 1.01 | P. vulgatus WT 1.02 | [3] 1 | [4] 0.93

C=C(CC)C(=O)c1ccc(OCC(=O)O)c(Cl)c1Cl [Ethacrynic acid]
inactive: Shigella flexneri 0.998 | Vibrio cholerae 1.02 | P. vulgatus RND KO 0.994 | P. vulgatus WT 1.01 | [3] 1 | [4] 1.02

Nc1cccc2c1C(=O)N(C1CCC(=O)NC1=O)C2=O (stereo unspecified) [Pomalidomide]
inactive: P. vulgatus RND KO 1.06 | P. vulgatus WT 1.09 | [3] 1.02 | [4] 0.983

O=C(C1CCCCC1)N1CC(=O)N2CCc3ccccc3C2C1 (stereo unspecified) [Praziquantel]
inactive: [2] 0.996 | P. vulgatus RND KO 0.997 | P. vulgatus WT 1.03 | [3] 1.01 | [4] 0.997

CC(=O)[C@H]1CC[C@H]2[C@@H]3CCC4=CC(=O)CC[C@]4(C)[C@H]3CC[C@]12C [Progesterone]
inactive: Shigella flexneri 1.01 | Vibrio cholerae 1 | [2] 1 | P. vulgatus WT 0.612 | [3] 1.02 | [4] 0.918
active: P. vulgatus RND KO 0.0182

COc1cc([C@@H]2c3cc4c(cc3[C@@H](O[C@@H]3O[C@@H]5CO[C@@H](C)O[C@H]5[C@H](O)[C@H]3O)[C@H]3COC(=O)[C@H]23)OCO4)cc(OC)c1O [Etoposide]
active: [4] 0.0378
inactive: Shigella flexneri 1.03 | Vibrio cholerae 1.02 | [2] 0.99 | P. vulgatus WT 1.09 | [3] 1

Cc1ccc(Nc2c(F)cccc2Cl)c(CC(=O)O)c1 [Lumiracoxib]
inactive: P. vulgatus RND KO 0.985 | P. vulgatus WT 1.01 | [3] 1 | [4] 1

Cc1cc(O)c(C(=O)N[C@@H](C(=O)N[C@@H]2C(=O)N3C(C(=O)O)=C(CSc4nnnn4C)CS[C@H]23)c2ccc(O)cc2)cn1 [Cefpiramide]
active: P. vulgatus RND KO 0.0197 | P. vulgatus WT 0.0147 | [4] 0.0047
inactive: [3] 0.121

O=c1[nH]cnc2c1ncn2[C@H]1CC[C@@H](CO)O1 [Didanosine]
inactive: Shigella flexneri 1.01 | Vibrio cholerae 1.04 | P. vulgatus RND KO 1 | P. vulgatus WT 0.973 | [3] 0.992 | [4] 0.949
active: [2] 0.73

CC(C)NC[C@@H](O)COc1cccc2ccccc12 [(R) Propranolol hydrochloride]
inactive: Shigella flexneri 1.02 | Vibrio cholerae 1.02 | [2] 0.999 | P. vulgatus RND KO 0.978 | P. vulgatus WT 0.988 | [3] 0.984 | [4] 0.983
